# VACV mCherry inh – qHTS for Stage-Specific Inhibitors of Vaccinia Orthopoxvirus: mCherry Reporter Primary qHTS. Vaccinia virus mCherry reporter infection, fluorescence. Potency, µM (doses to about 36.5 µM), inactives show at the top dose activity change, negative = inhibition, most hits filed as inhibitors. 310,000 compounds, 0.63% hits; calls by dose curve; tested in A549 cells; also: potency is read from the fitted curve at half-maximal effect; nearly all actives have a fitted effect of over 35% in size
# HCMV inh – qHTS Assay for inhibitors of the human cytomegalovirus (HCMV). HFF cells, HCMV-luciferase reporter, 72 h; active compounds read low. 410,000 compounds, 4.5% hits. activity change, negative = inhibition, % at 57.5 µM; in the data active = activity change below about -60%; inconclusive = no clear call, values can overlap the other calls; inactive = above about -39%
#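 Compounds were evaluated in HFFs infected with an HCMV luciferase reporter virus (MOI 1 PFU/cell). Luciferase in lysates collected 72 h post infection served as the replication measure.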
# HCV inhibitor – qHTS Assay for Inhibitors of Hepatitis C Virus (HCV). 340,000 compounds, 3.4% hits. AID 651820, 2012. Huh7.5.1 HCVcc-Cre infection, luciferase reporter, 44 h. Potency, µM (series often up to 41.8 µM), without a hit: at the top dose activity change, negative = inhibition, usual class: inhibitors; active = well fitted inhibition curve with a large enough effect; inconclusive = small, poorly fitted or top-dose-only effect, or another doubt; inactive = no such curve, though single readings can be large or run the other way; also: potency is read from the fitted curve at half-maximal effect
#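 Antiviral activity was scored by luciferase reporter output from cells infected with HCVcc-Cre (~0.5 moi) in presence of compound, 44 h infection period, cells seeded 1,000/well 4 h prior.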
# Vaccinia Venus – qHTS for Stage-Specific Inhibitors of Vaccinia Orthopoxvirus: Venus Reporter Primary qHTS | Vaccinia virus Venus reporter expression, fluorescence | 330,000 compounds, 0.46% hits | Potency, µM (titrated, usually from 36.5 µM), without a hit: top-dose activity change, negative = inhibition, actives largely listed as inhibitors; calls by dose curve; tested in A549 cells; also: potency is read from the fitted curve at half-maximal effect; nearly all actives have a fitted effect of over 30% in size
# FMDV antiviral – High Throughput Screening for Foot and Mouth Disease Virus Antivirals; FMDV antiviral cell-based qHTS; 410,000 compounds, 1.2% hits; Potency, µM (series often up to 57.9 µM), for inactives: at the highest dose activity change, negative = inhibition, hits mostly inhibitors; calls by dose curve; tested in HEK293T cells; also: read-out not given here; potency is read from the fitted curve at half-maximal effect; nearly all actives have a fitted effect of over 45% in size
# * hit, by the source's call; i = inactive; u = inconclusive; x = not tested or not shown. Shown are actives, neighbours in structure and some others; about 7.3% of the full set was active somewhere. % is scaled to controls: 0 for no effect and ±100 for the full control effect.
SMILES,VACV mCherry inh,HCMV inh,HCV inhibitor,Vaccinia Venus,FMDV antiviral
NC1=NC(=O)/C(=C\c2ccc(-c3ccccc3[N+](=O)[O-])o2)S1,i,x,x,-2%,x
COC(=O)C1CCN(C(c2cccs2)c2sc3nc(C)nn3c2O)CC1 (stereo unspecified),-1%,-14,2%,-9%,-14%
O=C(CSc1c2c(nc3cc(Cl)ccc13)CCCC2)NCc1ccco1,-15%,-19,11µM*,6%,u
CC(=O)N1N=C2c3ccccc3CCC2C1c1ccc(F)cc1 (stereo unspecified),-3%,119,-8%,-18%,-22%
COc1ccc(OC)c(NC(=O)CCOc2cccc(C)c2)c1,-19%,-19,11µM*,-16%,u
O=C(CSc1c2c(nc3cc(Cl)ccc13)CCCC2)NCc1ccccc1Cl,-17%,-80*,x,-20%,u
O=C(COC(=O)/C=C/c1cccc(Br)c1)NC1CCCC1,-9%,-100*,16%,-1%,-3%
Cn1cnnc1Sc1ccc(C(=O)OCC(=O)Nc2ccccc2)cc1[N+](=O)[O-],x,-3,25%,x,u
COc1cc2nc(SCC(=O)NCc3ccco3)n(Cc3ccc(Cl)cc3)c(=O)c2cc1OC,x,-69*,-5%,x,6%
COc1cc(OC)c(NC(=O)c2ccc3nc(C(C)C)oc3c2)cc1Cl,i,-30,x,-20%,13µM*
N#Cc1ccc(-c2ccc(Cl)cc2)nc1SCC(=O)c1cccc(Cl)c1,-16%,-61*,9%,-16%,-7%
COc1ccc(-c2cnc3c(NC=O)cc(-c4cc(OC)c(OC)c(OC)c4)cn23)cc1OC,-12%,65,x,-25%,-17%
COc1ccccc1-c1cc(C(=O)Nc2c(C)nn(Cc3ccc(Cl)cc3)c2C)no1,u,-74*,x,u,28µM*
CC(C)CNC(=O)c1coc(=O)c(Br)c1,x,-77*,u,x,u
COc1cc(NC(=O)Cn2c(=O)n(Cc3ccccc3Cl)c(=O)c3cc(OC)c(OC)cc32)cc(OC)c1,-19%,3,x,-13%,-18%
O=c1c(S(=O)(=O)c2cccc(Cl)c2)cn(Cc2ccccc2)c2cc(N3CCCCC3)c(F)cc12,-2%,-65*,x,-21%,10%
c1cncc(CNc2ncnc3sc4c(c23)CCCC4)c1,-18%,u,u,-14%,-23%
C=CCN1C(=O)S/C(=C/c2ccc(Sc3nc4ccccc4[nH]3)o2)C1=O,u,-92*,u,-23%,28µM*
Cc1cc2nc(-c3ccccc3Br)n(C(C(=O)NC(C)(C)C)c3ccccc3)c2cc1C (stereo unspecified),x,-99*,x,x,x
CCCCCCSc1cc(-c2nc3ccc(C)cn3c2NCCCC)ccc1OC,-25%,14,13%,u,35µM*
COc1cccc(-c2nc(NCc3ccccc3)c3ccccc3n2)c1O,x,-3,u,x,10%
S=c1[nH]c(-c2ccc(Cl)cc2)cs1,-15%,-62*,9%,-2%,9%
COc1ccc(C2C3=C(Nc4ncnn42)c2ccccc2CCC3)cc1 (stereo unspecified),-11%,68,12%,-13%,x
CCCC(=O)Nc1nnc([C@H]2C[C@H](O)[C@@H](CO)O2)s1,6%,-96*,x,-7%,-8%
CCS(=O)(=O)N1CC2(C1)CN(S(=O)(=O)c1ccc(C)cc1)[C@@H](CO)c1[nH]c3cc(OC)ccc3c12,x,3,x,x,x
SMILES,VACV mCherry inh,HCMV inh,HCV inhibitor,Vaccinia Venus,FMDV antiviral
COc1cccc(N=Nc2ccc3ccccc3c2O)c1,x,34,-2%,x,-59%
O=c1[nH]c2c(-c3nc(-c4ccc(F)cc4)cs3)c(O)cn2c2ccc(Br)cc12,-13%,x,x,-5%,x
Cc1cc(OCC(=O)Nc2ccc(CN3CCOCC3)cc2)c2c(C)cc(=O)oc2c1,x,19,-5%,x,-18%
CC(=O)N(CCCN(C)C)Cc1ccccn1,-1%,34,14%,-23%,-14%
N/C(=N\OC(=O)c1cccc2ccccc12)c1cccnc1,x,191,11µM*,x,52%
CCCOc1ccc(C2C(=O)N(C3CCCCCC3)CC(=O)N2Cc2ccc(OC)cc2)cc1OC (stereo unspecified),-14%,u,x,-5%,-20%
CC(C)(C)OC(=O)/C=C/[C@@H]1Cc2ccccc2N1,x,33,x,x,x
CC1=[N+](C)c2c(ccc3cccnc23)C1(C)C,215%,-108*,u,25%,u
O=C(NC1CCCCCCC1O)c1ccccc1 (stereo unspecified),i,-10,27%,-13%,19%
COc1cc(-c2cnc3c(NC=O)cc(-c4ccc(S(C)(=O)=O)cc4)cn23)cc(OC)c1OC,u,-9,x,u,-17%
CCOC(=O)c1ccc(CNc2ncnc3nc[nH]c23)cc1,-28%,x,x,-30%,x
CC(=O)c1ccc2noc(-c3ccc(Cl)cc3)c2c1,-12%,-62*,0%,-2%,-21%
COc1ccc(Nc2ncnc3c2cnn3Cc2ccc(C)cc2)cc1,u,-39,11µM*,-22%,28µM*
COc1cc(C2C=C(C(=O)O)Nc3ncnn32)ccc1O (stereo unspecified),-2%,-14,x,0%,-16%
O=C(CCCN1C(=O)C(c2ccccc2)Oc2cccnc21)Nc1ccc(Br)cc1F (stereo unspecified),-6%,-105*,x,0%,-20%
COc1cccc(C=NNc2nnc(NN=Cc3cccc(OC)c3OC)c3ccccc23)c1OC,-5%,122,u,-5%,20µM*
O=C(c1ccncc1)N1CCC2(CCCN(Cc3nccs3)C2)CC1,x,x,x,x,-4%
CCN(CC)S(=O)(=O)c1cc(NC(=O)c2ccc(-n3cncn3)c([N+](=O)[O-])c2)ccc1C,-19%,-84*,11µM*,u,13µM*
CC1=Nc2cc(C(=O)N3CCCC3)ccc2Sc2ccc(C)cc21,x,-4,1%,x,-7%
Cc1c(C(=O)N2CCOc3ccc(Cl)cc3C2)sc2ncnc(NCCc3ccccn3)c12,i,x,x,-4%,-23%
O=C(Nc1ccc(OCC(=O)N2CCC(Cc3ccccc3)CC2)cc1)c1ccco1,x,-83*,-29%,x,-16%
COc1cccc(-c2cc(C(=O)Nc3c(C)nn(Cc4ccccc4Cl)c3C)no2)c1,-28%,6,x,-22%,u
CC(=O)N1CCc2c(sc3c2c(=O)n(-c2ccccc2C)c(=O)n3CC(=O)Nc2ccccc2)C1,-11%,27,x,-4%,37%
CC1(C)CC(=O)C2=C(C1)OC1=C(C(=O)CC(C)(C)C1)C2c1ccc(O)cc1O,x,-102*,u,x,6.3µM*
c1ccc(CC2CCN(c3nc4ccccc4n4nnnc34)CC2)cc1,x,-102*,-3%,-8%,0%
COc1ccc2c(c1)OC(C)CN(CCNC(=O)c1cccc(N3CCNC3=O)c1)C2 (stereo unspecified),-16%,x,x,-15%,4%
